For orientation: IC50 means the point on the concentration scale where inhibition reaches its midpoint.

The source made the active and inactive calls. How the calls were made is not given here.

The nature of the test: Bfl-1 counter-screen inhibitors, SAR follow-up, counter-screen for UBC13 polyubiquitination inhibitor project, biochemical, set 4 (AID 602400). As to conditions: Bfl-1 counterscreen for UBC13 inhibitors. In general terms: Counterscreens check selectivity or assay interference.
For `Cc1ccc(NC(=O)C2CCN(c3ncnc4c3nc3n4CCCC3)CC2)cc1Br`, the IC50 is 14.7 µM (active). On to `Cc1ccc(NC(=O)C2CCCN(c3ncnc4c3nc3n4CCCCC3)C2)cc1Br` (stereo not drawn), for which the IC50 was > 100 µM (inactive). In the case of `Cc1cccc(N2CCN(CCCNC(=O)C3CCCN(c4ncnc5c4nc4n5CCCCC4)C3)CC2C)c1` (stereo not drawn), the IC50 was > 100 µM (inactive).

With `Cc1cccc(NC(=O)C2CCN(c3ncnc4c3nc3n4CCCC3)CC2)c1`, the IC50 was 23 µM (active). `Cc1cccc(NC(=O)C2CCN(c3ncnc4c3nc3n4CCCCC3)CC2)c1C`: the IC50 was > 100 µM (inactive). Regarding `O=C(NCC1CCN(Cc2ccccc2F)CC1)C1CCCN(c2ncnc3c2nc2n3CCCCC2)C1` (stereo not drawn), the IC50 was > 100 µM (inactive).

With `O=C(NCc1cccc(Cl)c1)C1CCN(c2ncnc3c2nc2n3CCCCC2)CC1`, the IC50 was > 100 µM (inactive).

In the case of `O=C(C1CCN(c2ncnc3c2nc2n3CCCCC2)CC1)N1CCN(c2ccccc2)CC1`, the IC50 was > 100 µM (inactive).

Consider `CC1CCCCN1C(=O)C1CCN(c2ncnc3c2nc2n3CCCCC2)CC1` (stereo not drawn), for which the IC50 is > 100 µM (inactive). With `Cc1ccc(NC(=O)C2CCN(c3ncnc4c3nc3n4CCCCC3)CC2)cc1Br`, the IC50 was > 100 µM (inactive). In the case of `O=C(NCCCN1CCN(c2ccccc2)CC1)C1CCCN(c2ncnc3c2nc2n3CCCCC2)C1` (stereo not drawn), the IC50 was > 100 µM (inactive). On to `Cc1cc(C)cc(NC(=O)C2CCCN(c3ncnc4c3nc3n4CCCC3)C2)c1` (stereo not drawn), for which the IC50 was > 100 µM (inactive). With `COc1cc(OC)c(NC(=O)C2CCN(c3ncnc4c3nc3n4CCCCC3)CC2)cc1Cl`, the IC50 was > 100 µM (inactive). Turning to `O=C(NCCCN1CCCCC1)C1CCN(c2ncnc3c2nc2n3CCCCC2)CC1`, the IC50 was > 100 µM (inactive). In the case of `Cc1cccc(NC(=O)C2CCCN(c3ncnc4c3nc3n4CCCCC3)C2)c1` (stereo not drawn) it was > 100 µM (inactive). Take `O=C(C1CCN(c2ncnc3c2nc2n3CCCCC2)CC1)N1CCN(c2ccc(F)cc2)CC1`: the IC50 is > 100 µM (inactive). As to `COc1ccc(Cl)cc1NC(=O)C1CCN(c2ncnc3c2nc2n3CCCCC2)CC1`, the IC50 is > 100 µM (inactive). `O=C(C1CCN(c2ncnc3c2nc2n3CCCCC2)CC1)N1CCN(c2ccccn2)CC1`: the IC50 is > 100 µM (inactive). In the case of `CCC1CCCCN1CCCNC(=O)C1CCN(c2ncnc3c2nc2n3CCCCC2)CC1` (stereo not drawn), the IC50 was > 100 µM (inactive). As for `Cc1ccc(C)c(N2CCN(CCCNC(=O)C3CCCN(c4ncnc5c4nc4n5CCCCC4)C3)CC2)c1` (stereo not drawn), the IC50 is > 100 µM (inactive). Consider `O=C(C1CCN(c2ncnc3c2nc2n3CCCCC2)CC1)N1CCN(c2ncccn2)CC1`, for which the IC50 was > 100 µM (inactive). With `CCCN1CCN(C(=O)C2CCN(c3ncnc4c3nc3n4CCCCC3)CC2)CC1`, the IC50 is > 100 µM (inactive). In the case of `O=C(Nc1cccc(Cl)c1)C1CCN(c2ncnc3c2nc2n3CCCCC2)CC1` it was > 100 µM (inactive); in that of `Cc1ccc(NC(=O)C2CCCN(c3ncnc4c3nc3n4CCCCC3)C2)cc1F` (stereo not drawn), > 100 µM (inactive). For `O=C(NCc1cccc(Cl)c1)C1CCCN(c2ncnc3c2nc2n3CCCCC2)C1` (stereo not drawn), the IC50 is > 100 µM (inactive). As for `Cc1cc(C)cc(NC(=O)C2CCN(c3ncnc4c3nc3n4CCCCC3)CC2)c1`, the 50% inhibitory concentration (IC50) was 72.9 µM (active).

`COc1ccccc1N1CCN(CCCNC(=O)C2CCCN(c3ncnc4c3nc3n4CCCCC3)C2)CC1` (stereo not drawn): the IC50 was > 100 µM (inactive). Turning to `CC1CCCC(C)N1CCCNC(=O)C1CCCN(c2ncnc3c2nc2n3CCCCC2)C1` (stereo not drawn), the IC50 is > 100 µM (inactive).

For the compound `O=C(C1CCN(c2ncnc3c2nc2n3CCCCC2)CC1)N1CCC(Cc2ccccc2)CC1`, the IC50 is > 100 µM (inactive). Regarding `O=C(NCc1ccc(Cl)c(Cl)c1)C1CCCN(c2ncnc3c2nc2n3CCCC2)C1` (stereo not drawn), the IC50 was > 100 µM (inactive). In the case of `O=C(NCc1ccc(Cl)c(Cl)c1)C1CCN(c2ncnc3c2nc2n3CCCCC2)CC1`, the IC50 was > 100 µM (inactive). Regarding `O=C(NCC1CCN(Cc2ccc(F)cc2)CC1)C1CCCN(c2ncnc3c2nc2n3CCCCC2)C1` (stereo not drawn), the IC50 was > 100 µM (inactive).

Turning to `O=C(C1CCN(c2ncnc3c2nc2n3CCCCC2)CC1)N1CCN(Cc2ccccc2)CC1`, the IC50 is > 100 µM (inactive). In the case of `O=C(C1CCN(c2ncnc3c2nc2n3CCCCC2)CC1)N1CCOCC1` it was > 100 µM (inactive); in that of `O=C(NCC1CCN(Cc2cccc(Cl)c2)CC1)C1CCCN(c2ncnc3c2nc2n3CCCCC2)C1` (stereo not drawn), > 100 µM (inactive). Take `Cc1c(Cl)cccc1NC(=O)C1CCN(c2ncnc3c2nc2n3CCCCC2)CC1`: the IC50 was > 100 µM (inactive). As to `O=C(c1ccco1)N1CCN(C(=O)C2CCN(c3ncnc4c3nc3n4CCCCC3)CC2)CC1`, the IC50 is > 100 µM (inactive). `O=C(NCC1CCN(Cc2ccccc2Cl)CC1)C1CCCN(c2ncnc3c2nc2n3CCCCC2)C1` (stereo not drawn): the IC50 is > 100 µM (inactive).

The values are drawn from PubChem BioAssay AID602400 (Sanford-Burnham Center for Chemical Genomics, 2012).
